# Measured values: the supplement of paper PMC9135407
# Where “and” joins values, the source holds several entries; their conditions need not be identical. Identical values can stand only once. Counter-ions that a name gives are not always drawn. The whole screen tested about 5,800 compounds, of which about 620 (11%) showed activity. This is one part of a sample in which actives are shown more often than they occur. Unmarked numbers belong to inactive results.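 How the source made its calls: active = score above a cut-off or among the top three wells of a plate; in these data no inactive exceeds 0.85.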
# System: primary human hepatic stellate cells (donor 1)
# Test: scaled lipid accumulation score (0 = DMSO-like, 1 = nortriptyline-like); higher = stronger HSC inactivation (lipid re-accumulation), active = hit call of the paper
# Settings: 48 h
# Description: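 Primary lipid accumulation screen in primary human hepatic stellate cell myofibroblasts (donor 1, passage 8) in 384-well plates. 100 nL of library compound was pin-transferred into 30 µL medium in duplicate, and cells were treated for 48 h. The 'Scaled' score combines distance from plate baseline, toxicity and reproducibility penalties, and is normalised to nortriptyline (positive) and DMSO (negative) controls on each plate. A hit is defined as scaled >0.85 or among the top 3 wells per plate.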
# [1] = library stock concentration: 10 mM
# [2] = library stock concentration: 3.33 mM
# [3] = library stock concentration: 80 uM
# [4] = library stock concentration: 400 uM
# [5] = library stock concentration: 2 mM
# [6] = library stock concentration: 1 mM
structure (smiles),measurement,setting,value
CCCc1nc(C)c2c(=O)nc(-c3cc(S(=O)(=O)N4CCN(CC)CC4)ccc3OCC)[nH]n12,scaled lipid accumulation score,[1],≤ 0
CCCc1nc(C)c2c(=O)nc(-c3cc(S(=O)(=O)N4CCN(CC)CC4)ccc3OCC)[nH]n12 [Vardenafil HCl Trihydrate],scaled lipid accumulation score,[2],≤ 0
same,scaled lipid accumulation score,[1],0.473
COc1cc2ncnc(-n3nc(-c4ccccn4)nc3N)c2cc1OC,scaled lipid accumulation score,[3],≤ 0
same,scaled lipid accumulation score,[4],0.052
same,scaled lipid accumulation score,[5],0.101
same,scaled lipid accumulation score,[1],0.046
N[C@H]1C(O)O[C@H](CO)[C@@H](O)[C@@H]1O (some centres not stated) [Glucosamine hydrochloride],scaled lipid accumulation score,library stock concentration: 9.3 mM,≤ -0.001
same,scaled lipid accumulation score,[1],0.034
"CCCCCC=CCC=CCC=CCC=CCCCCCC(=O)O [Adrenic acid (22:4, n-6)]",scaled lipid accumulation score,[6],≤ -0.01
CCN(CC)CCOCCOC(=O)C(CC)(CC)c1ccccc1.O=C(O)CC(O)(CC(=O)O)C(=O)O,scaled lipid accumulation score,[1],0.866 (active)
CCN(CC)CCOc1ccc(C(=C(Cl)c2ccccc2)c2ccccc2)cc1 [Clomiphene citrate],scaled lipid accumulation score,library stock concentration: 4.9 mM,0.705
same,scaled lipid accumulation score,[1],≤ 0
CCN(CC)CCOC(=O)c1ccc(N)cc1 [Procaine HCl],scaled lipid accumulation score,[2],≤ 0
same,scaled lipid accumulation score,[1],≤ -0.001
CCN(CC)CCOc1ccc(C(=C(Cl)c2ccccc2)c2ccccc2)cc1.O=C(O)CC(O)(CC(=O)O)C(=O)O [Clomid],scaled lipid accumulation score,[1],0.963 (active)
CCN(CC)CCOc1ccc(C(=C(Cl)c2ccccc2)c2ccccc2)cc1.O=C(O)CC(O)(CC(=O)O)C(=O)O [Clomifene citrate],scaled lipid accumulation score,[1],1.12 (active)
CCN(CC)CCOC(=O)c1ccc(N)cc1 [Procaine hydrochloride],scaled lipid accumulation score,,0.256
same,scaled lipid accumulation score,library stock concentration: 7.3 mM,≤ 0
same,scaled lipid accumulation score,[1],≤ 0
CCN(CC)CCOCCOC(=O)C1(c2ccccc2)CCCC1 [Carbetapentane citrate],scaled lipid accumulation score,,0.595
same,scaled lipid accumulation score,[1],0.72 and 0.014 and 0.411
CCCC(C(=O)OCCN(CC)CC)(c1ccccc1)c1ccccc1 [SKF-525A hydrochloride],scaled lipid accumulation score,[1],0.355
CCCC(C(=O)OCCN(CC)CC)(c1ccccc1)c1ccccc1 [Proadifen hydrochloride],scaled lipid accumulation score,,0.228
same,scaled lipid accumulation score,library stock concentration: 5.1 mM,0.536
same,scaled lipid accumulation score,[1],0.511
COc1ccc(C(Cl)=C(c2ccc(OC)cc2)c2ccc(OC)cc2)cc1 [Chlorotrianisene],scaled lipid accumulation score,,≤ 0
same,scaled lipid accumulation score,library stock concentration: 5.3 mM,0.022
same,scaled lipid accumulation score,[1],≤ 0
CCN(CC)CCOc1ccc(C(=C(Cl)c2ccccc2)c2ccccc2)cc1 [Clomifene citrate],scaled lipid accumulation score,[2],0.72
CCN(CC)CCOCCOC(=O)C1(c2ccccc2)CCCC1 [Pentoxyverine Citrate],scaled lipid accumulation score,[2],≤ 0
same,scaled lipid accumulation score,[1],0.424
"CCN(CC)CCOc1ccc(/C(=C(/Cl)c2ccccc2)c2ccccc2)cc1.O=C(O)CC(O)(CC(=O)O)C(=O)O [Clomiphene citrate (Z,E)]",scaled lipid accumulation score,,0.946 (active)
CC(C)[C@H]1c2ccc(F)cc2CC[C@@]1(CCN(C)CCCc1nc2ccccc2[nH]1)OC(=O)C1CC1,scaled lipid accumulation score,[1],≤ -0.055
CC(C)[C@H]1c2ccc(F)cc2CC[C@@]1(CCN(C)CCCc1nc2ccccc2[nH]1)OC(=O)C1CC1 [NNC 55-0396 dihydrochloride],scaled lipid accumulation score,[1],0.432
COc1ccc(-c2nc3cc(F)ccc3s2)cc1OC,scaled lipid accumulation score,[6],≤ 0
C=C1C[C@]23C[C@@]1(O)CC[C@H]2[C@@]12C=C[C@H](O)[C@@](C)(C(=O)O1)[C@H]2[C@@H]3C(=O)O [Gibberellic acid],scaled lipid accumulation score,,≤ 0
Cc1cc(I)ccc1Nc1c(C(=O)NOCC2CC2)cc(F)c(F)c1F,scaled lipid accumulation score,[1],≤ -0.001
CCc1cc2c(c(CC)n1)CCC(=O)N2Cc1ccc(-c2ccccc2-c2nn[nH]n2)cc1 [ZD 7155 hydrochloride],scaled lipid accumulation score,[1],0.009
CCCCCCCCCCCCCCC[C@@H](O)[C@H](CO)NC(=O)CCCCCCC [C8 Dihydroceramide],scaled lipid accumulation score,[6],≤ -0.021
CCN(CC)CCOc1ccc(Cc2ccccc2)cc1.O=C(O)/C=C/C(=O)O [DPPE fumarate],scaled lipid accumulation score,[1],0.879 (active)
CCN(CC)CCOC(=O)C(c1ccccc1)c1ccccc1 [Adiphenine hydrochloride],scaled lipid accumulation score,,≤ 0
same,scaled lipid accumulation score,library stock concentration: 5.7 mM,0.005
same,scaled lipid accumulation score,[1],0.111
CN(CCCOc1ccc(Cc2ccccc2)cc1)CCC(=O)O,scaled lipid accumulation score,[1],≤ 0
CCN(CC)CCOC(=O)C(c1ccccc1)c1ccccc1 [Adiphenine HCl],scaled lipid accumulation score,[2],≤ 0
same,scaled lipid accumulation score,[1],≤ 0
COc1ccc2c(c1)c(CC(=O)Nc1cccnc1)c(C)n2C(=O)c1ccc(Cl)cc1 [N-(3-pyridyl)-Indomethacin amide],scaled lipid accumulation score,[6],0.198
CCCc1ccc(C(=O)Oc2ccc(C#N)cc2)cc1,scaled lipid accumulation score,[1],0.011
CN(C)C(=O)CCSC(SCCC(=O)O)c1cccc(/C=C/c2ccc3ccc(Cl)cc3n2)c1 (configuration not stated) [MK 571 (sodium salt)],scaled lipid accumulation score,[6],≤ 0
CCOc1cc2ncc(C#N)c(Nc3ccc(F)c(Cl)c3)c2cc1NC(=O)C=CCN(C)C [Pelitinib (EKB-569)],scaled lipid accumulation score,[2],1.01 (active)
CCOc1cc2ncc(C#N)c(Nc3ccc(F)c(Cl)c3)c2cc1NC(=O)/C=C/CN(C)C [Pelitinib (EKB-569)],scaled lipid accumulation score,[1],0.498
CCOc1cc2ncc(C#N)c(Nc3ccc(F)c(Cl)c3)c2cc1NC(=O)C=CCN(C)C,scaled lipid accumulation score,[1],1.13 (active)
CCOc1cc2ncc(C#N)c(Nc3ccc(F)c(Cl)c3)c2cc1NC(=O)/C=C/CN(C)C,scaled lipid accumulation score,[3],0.071
same,scaled lipid accumulation score,[4],≤ -0.009
same,scaled lipid accumulation score,[5],0.269
CCOc1cc(C(=O)Nc2ccc(Cl)c(-c3nc4ccccc4[nH]3)c2)cc(OCC)c1OCC,scaled lipid accumulation score,[1],0.438
